Screening data: PubChem, National Center for Advancing Translational Sciences (NCATS)
p53ts 39C kill: p53ts cell cytotoxicity, nonpermissive temperature; 130,000 tested, 1.5% active; Potency, µM (series often up to 46.1 µM), for inactives: at the highest dose activity change, negative = cell killing, hits mostly cytotoxic; H1299-p53A138V viability at 39C, ATP luminescence, 24 h; also: nearly all actives have a fitted effect of over 55% in size
Luciferase inh: firefly luciferase inhibition; Potency, µM (doses to about 57.1 µM), for the others: at the highest dose activity change, negative = inhibition, usual class: inhibitors; 72,000 tested, 2.2% active; purified firefly luciferase, luminescence, 8 min; also: nearly all actives have a fitted effect of over 40% in size
Target sequence (P08659 whole entry, looked up): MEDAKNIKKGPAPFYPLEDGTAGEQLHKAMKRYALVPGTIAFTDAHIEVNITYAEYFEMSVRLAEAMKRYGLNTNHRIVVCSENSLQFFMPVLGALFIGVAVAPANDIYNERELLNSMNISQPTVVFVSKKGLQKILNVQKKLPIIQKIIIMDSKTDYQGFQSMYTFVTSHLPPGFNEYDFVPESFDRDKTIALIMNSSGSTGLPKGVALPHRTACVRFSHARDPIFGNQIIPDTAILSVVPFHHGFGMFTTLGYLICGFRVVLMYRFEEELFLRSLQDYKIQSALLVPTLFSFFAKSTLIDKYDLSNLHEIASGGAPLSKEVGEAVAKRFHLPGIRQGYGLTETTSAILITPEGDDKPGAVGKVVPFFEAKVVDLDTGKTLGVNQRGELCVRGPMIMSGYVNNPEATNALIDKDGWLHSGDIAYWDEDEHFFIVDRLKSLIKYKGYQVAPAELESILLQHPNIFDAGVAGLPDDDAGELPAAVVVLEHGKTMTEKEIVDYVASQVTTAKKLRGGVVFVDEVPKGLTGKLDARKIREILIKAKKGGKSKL
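Substrate buffer containing 10 uM ATP (pH 7.2 imidazole, Mg2+, KCl, detergent, BSA) is dispensed, compound pinned in, then luciferase/luciferin detector mix added. After 8 min at ambient temperature, light output is measured.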
p53ts 32C tox: kills p53ts cells at the permissive temperature; H1299-p53A138V at 32C, ATP luminescence viability, 24 h; Potency, µM (top dose mostly 46.1 µM), inactives show at the top dose activity change, negative = cytotoxicity, usual class: cytotoxic; 130,000 tested, 0.93% active; AID 924;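 also: 0% = DMSO and -100% = full killing by reference compound; nearly all actives have a fitted effect of over 55% in size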
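Cells: H1299 p53ts (A138V), 600/well, pre-incubated 16–30 h at 37C. Cpd up to 46 uM, 24 h, 32C. Readout: ATPlite luminescence, 20 min RT. Normalization: DMSO vs tamoxifen 100 uM. AC50 by Hill equation.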
* = called active by the depositor; ? = inconclusive; / = not tested or not shown; ! = not active in a repeat; [ ] = remark or other dose. In the library only some 2.6% were active in any assay of this set; here they are far more common. Calls follow the shape of the dose curve; as a rule, active = well fitted curve in the direction sought with a large enough effect; inconclusive = small, poorly fitted or top-dose-only effect, or another doubt; inactive = no such curve, though single readings can be large; an effect the other way counts as inactive or inconclusive. Unless noted, % is scaled to controls: 0 for no effect and ±100 for the full control effect; potency is read from the fitted curve at half-maximal effect.

SMILES	p53ts 39C kill	Luciferase inh	p53ts 32C tox
O=S(=O)(c1cccc(Cl)c1)c1nnn2c1nc(NCc1ccc3c(c1)OCO3)c1sccc12	-11%	/	-2%
CC(=O)Oc1ccc2c(c1)CCC1C2CC[C@]2(C)C(OC(C)=O)CCC12 (some centres undefined)	25µM*	/	?
C[C@@H]1C(=O)O[C@@H]2C[C@@]34[C@H]5C[C@@H](C(C)(C)C)[C@@]36[C@@H](OC(=O)[C@@H]6O)O[C@]4(C(=O)O5)[C@@]12O	/	1%[11.4 µM]	/
COC(=O)[C@H](N)Cc1ccc(Cl)cc1	8%	6%	14%
CC[C@H](C)[C@@H]1O[C@]2(CC[C@@H]1C)C[C@H]1C[C@H](CC=C(C)[C@@H](O[C@H]3C[C@H](OC)[C@H](O[C@H]4C[C@H](OC)[C@H](O)[C@H](C)O4)[C@H](C)O3)[C@@H](C)C=CC=C3CO[C@@H]4[C@@H](O)C(C)=C[C@H](C(=O)O1)[C@@]34O)O2	5µM*	-2%	10µM*
CCN1C(=O)c2ccc(C(=O)Nc3nccs3)cc2C1=O	5%	?	-2%
COc1cc2ccccc2cc1C(=O)Nc1ccc(N2CCN(C)CC2)cc1	13µM*	10µM*	?
CCC(C(=O)NCCc1ccc(Cl)cc1)n1ccc2cc(S(=O)(=O)N3CCCCC3)ccc21 (centres undefined)	-4%	/	7%
CCc1nc2ccccc2n2c(-c3ccccc3)c3c(=O)n(C)c(=O)n(C)c3c12	24%	/	10%
Cn1c2ccccc2c2c(C(=O)N3CCN(c4cccc(C(F)(F)F)c4)CC3)cn(C3CCCCC3)c(=O)c21	6%	/	23%
COc1ccc(NC(=O)CCc2c(C)nc3c(c2C)c(=O)n(C)c(=O)n3C)c(OC)c1	-7%	/	-6%
COc1ccc(Nc2c3c(nc4ccc(NC(=O)/C=C/c5cccc(OC)c5OC)cc24)CCCC3)cc1OC	10µM*	/	10µM*
Cc1c(O)nc(SC2CC(=O)N(c3ccccc3)C2=O)[nH]c1=O (centres undefined)	4%	-1%	4%
COCC(C)NC(=O)c1noc2c1CCc1cc(OC)ccc1-2 (centres undefined)	?	?	-27%
CCOc1ccc(S(=O)(=O)N(C(=O)c2ccncc2)c2ccc3oc(C)c(C(=O)OC)c3c2)cc1	7%	/	25%
Cc1cccc(-c2cc3nc4c(c(N5CCC6(CC5)OCCO6)n3n2)CCCC4)c1	-1%	-2%	1%
COc1ccc2nc(NC(=O)c3nc(SCc4ccccc4F)ncc3Cl)sc2c1	-20%	/	5%
CCc1cccc(-n2nnc(-c3nc(-c4ccc5c(c4)OCO5)no3)c2C)c1	-14%	/	-14%
O=C(C1CCN(S(=O)(=O)Cc2ccccc2)CC1)N1CCN(c2cccc(C(F)(F)F)c2)CC1	17%	/	7%
c1ccc2c(c1)oc1c(Nc3ccc(CN4CCOCC4)cc3)ncnc12	?	16µM*	?
O=C(COC(=O)c1cc(-c2cccs2)nc2ccccc12)c1ccccc1	19%	/	-14%
COc1ccc(-n2ncc(C(=O)NCc3ccccc3)c2C2CCN(C(=O)OC(C)(C)C)CC2)cc1	-1%	/	13%
CSc1ccc(CNC(=O)CN2C(=O)C3CCCCN3c3ccc(C(=O)N4CCCC4)cc32)cc1 (centres undefined)	-22%	/	-7%
Cc1cnc(CNc2ncncc2-c2ccoc2)cn1	-8%	0%[2.29 µM]	8%
c1ccc(-n2nnc3c(N4CCOCC4)ncnc32)cc1	13µM*	5µM*	13µM*
SMILES	p53ts 39C kill	Luciferase inh	p53ts 32C tox
Cc1ccc(NS(=O)(=O)c2ccc3[nH]c4c(c3c2)CCCCCC4)cc1Cl	25µM*	/	1%
Cc1nc2cccnc2n1C1CCN(S(=O)(=O)c2ccc(C(C)C)cc2)CC1	11%	/	26%
Cc1ccc2onc(CNC(=O)N3CCN(c4cccc(C)c4C)CC3)c2c1	-7%	/	2%
Cn1nc(C(=O)N2CCN(c3ccc(F)cc3)CC2)c2c1-c1ccccc1SC2	20µM*	/	?
O=C(NCc1cccs1)c1ccc(CSc2nc3ccncc3n2Cc2cccc(F)c2)cc1	-11%	/	12%
CSc1ncc(Cl)c(C(=O)Nc2nc3ccc(F)cc3s2)n1	-9%	/	-2%
COc1ccccc1NC(=O)c1cnc(SCC(=O)N2CCCc3ccccc32)n(C)c1=O	-13%	/	-2%
Cc1ccc(C2=Nc3ccccc3N(CC(=O)NCc3ccc(Cl)cc3)C(=O)C2)cc1C	-18%	/	4%
O=C(OCC1CO1)C1CCCCC1C(=O)OCC1CO1 (centres undefined)	32µM*	/	3%[1.84 µM]
O=C(Cn1c(=O)c(CNc2ccccc2)cc2cc3c(cc21)OCCO3)Nc1ccccc1Cl	-23%	/	6%
CCOc1ncccc1C(=O)Nc1ccc(-c2cn3ccsc3n2)cc1	17%	0%	4%
CN(C)c1ccc(-c2cncnc2NCCN2CCOCC2)cc1	?	2%[2.29 µM]	?
O=C(O)c1cc(NC2(c3ccccc3)C(=O)c3ccccc3C2=O)ccc1Cl	-10%	/	-7%
O=C(NCCn1ccc2ccccc21)c1ccc(Cl)cc1	-1%	/	3%
O=C(CS(=O)(=O)c1ccccc1)c1ccc2c(c1)OCCO2	-12%	13µM*	?
CCC(C)Sc1oc(-c2ccco2)nc1S(=O)(=O)c1ccc(C)cc1 (centres undefined)	12%	/	24%
COc1ccc(/C=C/C(=O)Nc2ccc3nc4c(c(Nc5ccc(OC)c(OC)c5)c3c2)CCCC4)cc1	10µM*	/	11µM*
CCCN1C=CC(=C2C(=O)c3ccccc3C2=O)C=C1	0.32µM*	0.16µM*	0.2µM*
Cc1cccc(N2CCN(c3ncnc4onc(C)c34)CC2C)c1 (centres undefined)	20µM*	/	?
O=Nc1c(-c2c(O)[nH]c3ccccc23)[nH]c2ccccc12	25µM*	25µM*!	25µM*
CCN(c1ccccc1)c1ccc2cc(S(=O)(=O)N3CCCC3)ccc2n1	-16%	/	-6%
Clc1ccc2nc(-c3ccc(Br)o3)c(Nc3ccc4c(c3)OCCO4)n2c1	?	/	-16%
CC(C)OC(=O)CSc1nnc(-c2ccc(O)cc2)n1Cc1ccccc1	-22%	25µM*	-28%
COc1ccc(NC(=O)c2cc(CC(C)C)on2)cc1OC	-4%	-20%	-3%
Cc1ccc(NC(=O)c2ccccc2F)nc1	?	25µM*	?
SMILES	p53ts 39C kill	Luciferase inh	p53ts 32C tox
Cc1ccc(C)c(-c2nnc(NC(=O)c3ccc4c(c3)OCCO4)o2)c1	24%	/	-1%
O=C(Nc1ccc2c(c1)CCC2)c1cnccn1	-26%	25µM*	?
COc1cccc(C(=O)Nc2ccc(NC(=O)C3CC3)cn2)c1	?	7.9µM*	?
COc1ccccc1NC(=O)C1=C(C)Nc2c(C(=O)Nc3ccc(F)cc3)cnn2C1c1ccc(Cl)cc1 (centres undefined)	7%	/	10%
CCc1ccc(NC(=O)CN2C(=O)C3(SCC(=O)N3c3ccccc3)c3ccccc32)cc1 (centres undefined)	-13%	/	2%
CC[C@]1(O)C[C@@H]2CN(CCc3c([nH]c4ccccc34)[C@](C(=O)OC)(c3cc4c(cc3OC)N(C=O)[C@H]3[C@@](O)(C(=O)OC)[C@H](C(=O)OC)[C@@]5(CC)C=CCN6CC[C@]43[C@H]65)C2)C1	-24%	1%	-17%
COc1ccc(NC(=O)C=C(C)C)cc1Cl	?	20µM*	?
Cc1ccc(-n2nc3c(N4CCC(C(=O)NCCc5ccccc5C)CC4)nnc(C)c3c2C)cc1	20µM*	/	?
COc1cc(C(=O)Nc2ccc(NC(=O)C3CC3)nc2)cc(OC)c1OC	10%	-3%	-3%
CN(Cc1ccccc1)S(=O)(=O)c1ccc(-c2cnc(C3CC3)o2)cc1	-15%	/	-9%
CC(C)c1ccc(OC(=O)c2cc(-c3ccc(Cl)cc3)on2)cc1	12%	/	4%
O=C(COC(=O)CCC(=O)c1ccc2c(c1)OCCO2)NCc1ccc2c(c1)OCO2	0%	25µM*	-9%
CC(=O)N1CCc2cc(S(=O)(=O)N3CCN(c4ccc(C)cc4)C(C)C3)ccc21 (centres undefined)	-30%	/	-11%
